A short description of assay [1]: GFP-Q80 aggregate reduction, neuronal-like cells, cell-based, NGF-treated PC12, GFPQ80 (AID 1614).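 Further: lower means fewer inclusions and 0 means no inclusions at all.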 The note with it: PC12 NGF-treated GFP-polyQ80 inclusion reduction.
Assay [2] in a line: compounds altering circadian rhythm period length – cell-based, LOPAC library, luminescence reporter (AID 2774; call rule not given here;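 further: values are relative to mean of DMSO wells on each plate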). Conditions: circadian reporter cells, at 7 µM, actives lie on both sides.
Assay [3] concerns Hepatitis C virus NS3 helicase. Nature of the assay: blockers of NS3h binding to ssDNA – biochemical, fluorescence polarization, LOPAC1280 library, primary screen (AID 687035; in the data active means inhibition above about 37%). Conditions: Purified HCV NS3 helicase, Cy5-dT15 ssDNA binding fluorescence polarization; stronger effect = higher value; concentration not given here. In general terms: Fluorescence polarisation rises when a labelled molecule tumbles more slowly, as on binding a larger partner.

A short description of assay [4]: compounds altering Cy5-DNA-NS3h complex signal – biochemical, LOPAC1280, artefact control for HCV NS3 helicase inhibitor project (AID 687037; call rule not given here). The note with it: Cy5-DNA-NS3h complex fluorescence interference counterscreen. (Counterscreens check selectivity or assay interference.)
Assay [5] can be described thus: viability loss in pontine glioma line – cell-based, SU-DIPG-XIII, MIPE4.0, CellTiter-Glo, qHTS, dose response (AID 1347061; cut-off not given, nearly all actives have AC50 up to about 37 µM;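 further: cells exposed to compound for 48 hours before readout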). Conditions: CellTiter-Glo ATP luminescence. Background: In ATP-based viability assays light output follows the ATP content of the culture.
Assay [6] can be described thus: viability loss in pontine glioma line – cell-based, JHH-DIPG-1, MIPE4.0, CellTiter-Glo, qHTS, dose response (AID 1347062; cut-off not given, nearly all actives have AC50 up to about 27 µM;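 on AC50: cells exposed to compound for two days before readout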). The note with it: JHH-DIPG-1 viability, CellTiter-Glo ATP luminescence.
Assay [7] is described as follows: viability loss in pontine glioma line – cell-based, SU-DIPG-IV, MIPE4.0, CellTiter-Glo, qHTS, dose response (AID 1347063).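 Further: compound exposure lasted 48 hours before the viability readout.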 Conditions: CellTiter-Glo ATP luminescence.
A short description of assay [8]: JHH-DIPG-1 glioma cell viability, MIPE5.0 library, CellTiter-Glo luminescence, qHTS (AID 1347067; cut-off not given, nearly all actives have AC50 up to about 26 µM;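 further: cells exposed to compound for 48 hours before readout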). The note with it: JHH-DIPG-1 glioma viability, CellTiter-Glo ATP luminescence.
Assay [9] is described as follows: growth inhibition of DIPG cells – cell-based, MIPE5.0 library, qHTS (AID 1347068; cut-off not given, nearly all actives have IC50 up to about 30 µM). Conditions: SU-DIPG-XXV viability.
Assay [10] is described as follows: blockers of cellular phospholipid synthesis – cell-based, LOPAC library, screen 4, primary screen (AID 1347384; call rule not given here). Conditions: animal cells, phospholipid biosynthesis inhibition screen; at 10 µM.
Assay [11] is described as follows: growth inhibition of DIPG cells – cell-based, MIPE4.0 library, CellTiter-Glo luminescence, qHTS (AID 1347066).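 Further: cells exposed to compound for 48 hours before readout.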 The note with it: SU-DIPG-VI viability, CellTiter-Glo ATP luminescence.
Assay [12] can be described thus: P. berghei load reduction in hepatocytes – cell-based, HepG2, luciferase luminescence, HepG2 viability, primary screen (AID 624349; in the data active means parasite load remaining mostly below about 12%, no sharp cut-off; inactive means mostly above about 10%;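 further: 100% = mean of DMSO negative control wells on the same plate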). Conditions: P. berghei liver stage in HepG2, luciferase luminescence, concentration not given here; parasite load remaining: stronger effect = lower value; viability: measured here: HepG2 viability without parasites.
Assay [13] in a line: viability loss in pontine glioma line – cell-based, SU-DIPG-XVII, MIPE5.0, CellTiter-Glo, qHTS, dose response (AID 1347060; cut-off not given, nearly all actives have AC50 up to about 26 µM;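 on AC50: cells exposed to compound for 48 hours before viability readout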). Conditions: CellTiter-Glo ATP luminescence.

The results in this text go back to PubChem BioAssay.

Several values for one entry are separate records, joined by “and”; a condition that tells them apart may be missing. Equal values may be shown once. Results filed as inconclusive are left out. Activity calls are given as the source filed them. Unless noted, cut-off not given; nearly all actives show AC50 up to about 30 µM.

A word on the inhibition: it is the drop in the measured response relative to a control, in per cent. What is called AC50 is the concentration at which the activity in the assay is half-maximal. Molecule `NC(=O)c1cnccn1` displayed an inclusion score in [1] of 2. The period change in [2] is 0 h (inactive). Further, the inhibition in [3] is 1% (inactive). Besides, the fluorescence ratio (interference) in [4] is 1 (inactive). In addition, the AC50 in assay [5] was 18700 nM (active). Also, the result in assay [6], in assay [7], in [8], in assay [9] and in assay [10] was inactive.

In assay [1], `OC(CCN1CCCC1)(c1ccccc1)C1CCCCC1` (configuration not stated) yielded an inclusion score of 2.

In [1], `CCc1cccc2c3c([nH]c12)C(CC)(CC(=O)O)OCC3` (configuration not stated) yielded an inclusion score of 2. In [2], the period change is -0.07 h (inactive). Moreover, in [3], the inhibition was -3% (inactive). In assay [4], the fluorescence ratio (interference) was 1 (inactive). The call in assay [5], in assay [6], in assay [7], in [11] and in assay [10] was inactive.

As to `Cc1ccccc1C(OCCN(C)C)c1ccccc1` (configuration not stated), in [1], the inclusion score was 2. Besides, in assay [2], the period change is 0.21 h (inactive). Also, the inhibition in assay [3] was -2% (inactive). In addition, in assay [4], the fluorescence ratio (interference) is 0.9 (inactive). The molecule was called inactive in [5], in assay [6], in [7], in [11] and in [10].

The viability is a read-out of living cells in per cent, often relative to untreated cells. In assay [1], `O=S(=O)(O)CCS` showed an inclusion score of 2. Further, the parasite load remaining in assay [12] was 51.7% (inactive) and 115% (inactive) and 24.6% (inactive). Besides, the viability in assay [12] is 104% and 70.5% and 96.3%. Besides, the outcome in assay [13], in [6], in [7], in [11], in assay [8] and in assay [9] was inactive.

The molecule `Cc1ccc(C)c(OCCCC(C)(C)C(=O)O)c1` registered an inclusion score in [1] of 2. For the same molecule, the result in assay [13], in assay [7], in assay [11], in assay [8] and in assay [9] was inactive.

`Nc1ncn([C@@H]2O[C@H](CO)[C@@H](O)[C@H]2O)c(=O)n1`: the period change in assay [2] is 0.105 h (inactive). Moreover, in assay [12], the parasite load remaining is 162% (inactive) and 170% (inactive) and 176% (inactive). The viability in [12] was 101% and 77.2% and 95%. Further, the inhibition in assay [3] is -1% (inactive). In addition, the fluorescence ratio (interference) in assay [4] was 0.9 (inactive). The AC50 in assay [13] was 1480 nM (active); in assay [6] it was 2960 nM (active); in [7], 935 nM (active); in [8] it was 7420 nM (active). Moreover, the molecule was called inactive in assay [10].

Regarding `N[C@@H](C(=O)N[C@@H]1C(=O)N2C(C(=O)O)=C(Cl)CS[C@H]12)c1ccccc1`, the molecule was called inactive in assay [5], in assay [6] and in assay [7].

`NC(=O)N1c2ccccc2CC(=O)c2ccccc21`: the molecule was called inactive in [5], in [6], in assay [7] and in assay [11].

Regarding `Clc1ccc2c(c1)C(N1CCNCC1)=Nc1ccccc1O2`, the period change in assay [2] is 0.105 h (inactive). For the same molecule, the inhibition in [3] is -4% (inactive). Also, in [4], the fluorescence ratio (interference) was 1 (inactive). For the same molecule, the outcome in assay [5], in [6], in assay [7], in [11] and in assay [10] was inactive.

`COC1=CC(=O)C[C@@H](C)[C@]12Oc1c(Cl)c(OC)cc(OC)c1C2=O` registered an inclusion score in assay [1] of 2. Also, in assay [12], the parasite load remaining is 86.5% (inactive) and 55.9% (inactive) and 116% (inactive); the viability is 139% and 48% and 184%.

As to `C/C=C/C(=O)N(CC)c1ccccc1C`, the call in assay [13], in assay [6], in assay [11], in assay [8] and in [9] was inactive.
